Assay results taken from PubChem BioAssay (NCATS).
Records with an inconclusive call do not appear. Calls of active or inactive are those of the source. The call rests on the fitted dose curve; in most records, active means well fitted inhibition curve with a large enough effect; inconclusive means small, poorly fitted or top-dose-only effect; inactive means flat fitted curve, though single readings scatter.

Tests used:
CRL-7250 = normal cell line; experiment: Cytotoxic Profiling of Annotated Libraries Using Quantitative High-Throughput Screening (AID 1296008); settings: Five cell lines viability, CellTiter-Glo ATP luminescence, 48-72 h; max response: active compounds read low; on max response: on the % scale 0 is the no-effect control and ±100 the full control effect
In short: (§1)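 Cytotoxicity was measured as CellTiter-Glo ATP luminescence, read after 10 min at room temperature. Compound treatment of the cells lasted 48 or 72 hr at 37 degrees Celsius in a qHTS format.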

HEK293 = experiment: as above; settings: Five cell lines viability, CellTiter-Glo ATP luminescence, 48-72 h; max response: active compounds read low
In short: as §1

HaCat [1] = experiment: as above; settings: Five cell lines viability, CellTiter-Glo ATP luminescence, 48-72 h; max response: active compounds read low
In short: as §1

KB-3-1 = experiment: as above; settings: Five cell lines viability, CellTiter-Glo ATP luminescence, 48-72 h; max response: active compounds read low
In short: as §1

NIH3T3 [2] = experiment: as above; settings: Five cell lines viability, CellTiter-Glo ATP luminescence, 48-72 h; max response: active compounds read low
In short: as §1

HEK293T = experiment: qHTS assay to identify novel small-molecules to repurpose for Merkel cell carcinoma treatment (AID 1296009); settings: MCC and control cell lines, CellTiter-Glo viability, 72 h; at 44.8 µM (top of the series) unless noted
In short: (§2)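 After compound transfer in DMSO, plates were kept 72 hr at 37 degree celsius. Luminescent ATP signal from CellTiter-Glo served as viability measure, normalized against DMSO and no-cell controls.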

TAB165 = experiment: qHTS profiling for inhibitors of Plasmodium falciparum proliferation (AID 504749);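 further: 0% = DMSO vehicle and full inhibition = artemisinin control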; settings: P. falciparum in erythrocytes, SYBR Green DNA, 72 h; series mostly up to 28.7 µM
In short: (§3)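 Three-day growth assay of blood-stage parasites in erythrocytes (0.3% parasitemia, 2.5% hematocrit) at 37 C, 5% CO2, quantified by SYBR Green DNA staining after overnight detergent lysis.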

W2 = experiment: as above; settings: P. falciparum in erythrocytes, SYBR Green DNA, 72 h; series mostly up to 28.7 µM
In short: as §3

HACAT [3] = experiment: qHTS assay to identify novel small-molecules to repurpose for Merkel cell carcinoma treatment (AID 1296009); settings: MCC and control cell lines, CellTiter-Glo viability, 72 h; at 44.8 µM (top of the series) unless noted
In short: as §2

NIH3T3 [4] = experiment: as above; settings: MCC and control cell lines, CellTiter-Glo viability, 72 h; at 44.8 µM (top of the series) unless noted
In short: as §2

Measured: max response
Further: nearly all actives have a fitted effect of over 60% in size.

C[C@@H]1[C@H]2[C@H](O[C@@H]3O[C@H](CO)[C@@H](O)[C@H](O)[C@H]3O)OC=C(C(=O)O)[C@H]2C[C@@H]1OC(=O)/C=C/c1ccc(O)cc1
inactive: CRL-7250 -1.73% | HEK293 | HaCat [1] -1.65% | KB-3-1 7.88% | NIH3T3 [2] 1.42% | HEK293T inactive [at 17.4 µM]

CC(C)C1(O)NC(=O)C(CC2(O)c3ccccc3N3C(=O)C(C)(C)NC32)n2c1nc1ccccc1c2=O (centres undefined)
inactive: CRL-7250 | HEK293 | HaCat [1] -2.62% | KB-3-1 | NIH3T3 [2] -5.54% | HEK293T inactive [at 17.4 µM]

CC1(C)CC[C@]2(C(=O)O)CC[C@]3(C)C(=CCC4[C@@]5(C)CC[C@H](O[C@H]6O[C@H](C(=O)O)[C@@H](O)[C@H](O[C@@H]7O[C@H](CO)[C@H](O)[C@H](O)[C@H]7O)[C@H]6O)C(C)(C)C5CC[C@]43C)[C@@H]2C1 (some centres undefined)
inactive: CRL-7250 | HEK293 | HaCat [1] 3.39% | KB-3-1 4.97% | NIH3T3 [2] -6.78% | HEK293T inactive [at 9.27 µM]

CCOC(=O)C(CCc1ccccc1)NC1CCCN2CCCC(C(=O)O)N2C1=O (centres undefined)
inactive: CRL-7250 2.69% | HEK293 | HaCat [1] 1.44% | KB-3-1 2.78% | NIH3T3 [2] 0.311% | HEK293T

CSCC1OC(n2cnc3c(N)ncnc32)C(O)C1O (centres undefined)
inactive: CRL-7250 | HEK293 | HaCat [1] 2.69% | KB-3-1 | NIH3T3 [2] -0.346% | HEK293T

O=C(O[C@@H]1O[C@H](CO)[C@@H](O)[C@H](O)[C@H]1O)c1ccccc1
inactive: CRL-7250 | HEK293 | HaCat [1] 4.66% | KB-3-1 | NIH3T3 [2] 4.36% | HEK293T

C/C=C(/C)C(=O)OC1C(OC(C)=O)C23C(O)OC4(CCC5C6(C)CCC(OC7OC(C(=O)O)C(O)C(OC8OC(CO)C(O)C(O)C8OC8OC(C)C(O)C(O)C8OC8OCC(O)C(O)C8O)C7OC7OC(CO)C(O)C(O)C7O)C(C)(C)C6CCC5(C)C4(C)CC2OC(C)=O)C3CC1(C)C (centres undefined)
inactive: CRL-7250 1.39% | HEK293 | HaCat [1] 1.22% | KB-3-1 4.58% | NIH3T3 [2] -12.1% | HEK293T inactive [at 9.27 µM]

O=C(/C=C/c1ccc(O)cc1)OC[C@H]1O[C@H](O[C@@]2(CO)O[C@@H](CO)[C@H](O)[C@H]2O)[C@H](O)[C@@H](O)[C@@H]1O
inactive: CRL-7250 | HEK293 | HaCat [1] 1.8% | KB-3-1 | NIH3T3 [2] -0.438% | HEK293T inactive [at 17.4 µM]

C[C@@H]1CC[C@]2(C(=O)O)CC[C@]3(C)C(=CCC4[C@@]5(C)C[C@@H](O)[C@@H](O)C(C)(C)C5CC[C@]43C)C2[C@]1(C)O (some centres undefined)
inactive: CRL-7250 -1.23% | HEK293 | HaCat [1] -10.3% | KB-3-1 9.05% | NIH3T3 [2] -8.5% | HEK293T inactive [at 17.4 µM]

C[C@@H]1C(=O)O[C@H](C)[C@H]1C[C@@H](O)[C@](C)(O)[C@H]1CC[C@@]2(O)C3=CC(=O)[C@@H]4C[C@@H](O)[C@@H](O)C[C@]4(C)C3CC[C@]12C (some centres undefined)
inactive: CRL-7250 -1.86% | HEK293 | HaCat [1] -25% | KB-3-1 8.3% | NIH3T3 [2] 1.28% | HEK293T inactive [at 17.4 µM]

C/C=C/C=C/C=C/C(=O)O[C@@H]1[C@@H](OC)C2=C(C(=O)N(C(CCC(=O)O)C(=O)O)C2)[C@@]2(C)CCCC(C)(C)[C@H]12 (some centres undefined)
inactive: CRL-7250 -4.83% | HEK293 | HaCat [1] -8.01% | KB-3-1 0.124% | NIH3T3 [2] -12.6% | HEK293T inactive [at 17.4 µM]

CCc1cccc2c3c([nH]c12)[C@@](CC)(CC(=O)O)OCC3
inactive: TAB165 | W2 | CRL-7250 0.605% | HEK293 3.28% | HaCat [1] | KB-3-1 | NIH3T3 [2] 1.91% | HACAT [3]

O=C1C[C@@]2(C(=O)N1)C(=O)N(Cc1ccc(Br)cc1F)C(=O)c1cccn12
inactive: CRL-7250 -0.124% | HEK293 | HaCat [1] -21% | KB-3-1 1.61% | NIH3T3 [2] 1.31% | HEK293T

C[C@]12CC/C(=N\OCC(=O)O)C=C1CC[C@@H]1[C@@H]2[C@@H](O)C[C@@]2(C)[C@H]1CC[C@]2(O)C(=O)CO
inactive: CRL-7250 -6.4% | HEK293 | HaCat [1] 2.89% | KB-3-1 | NIH3T3 [2] -9.49% | HEK293T

CC(CCc1ccc(O)cc1)O[C@@H]1O[C@H](CO[C@@H]2OC(CO)[C@H](O)[C@H]2O)[C@@H](O)[C@H](O)[C@H]1O (some centres undefined)
inactive: CRL-7250 -0.0719% | HEK293 | HaCat [1] -7.01% | KB-3-1 | NIH3T3 [2] -1.05% | HEK293T inactive [at 17.4 µM]

C=C(CCO)C(=O)OCC1OCC(OC(=O)C(=C)CCO[C@@H]2O[C@H](COC(=O)C(=C)CCO[C@@H]3O[C@H](CO)[C@@H](O)[C@H](O)[C@H]3O)[C@@H](O)[C@H](O)[C@H]2O)C(O)C1O (some centres undefined)
inactive: CRL-7250 0.815% | HEK293 | HaCat [1] -17.9% | KB-3-1 0.844% | NIH3T3 [2] 3.62% | HEK293T inactive [at 17.4 µM]

CC1OC(O[C@@H]2[C@H](O)[C@@H](OC3OC(CO)C(O)C(O)C3O)[C@H](OC(=O)[C@]34CCC(C)(C)C[C@H]3C3=CCC5[C@@]6(C)CC[C@H](O[C@@H]7O[C@H](C(=O)O)[C@@H](O)[C@H](O[C@@H]8OC[C@@H](O)[C@H](O)[C@H]8O)[C@H]7O[C@@H]7O[C@H](CO)[C@H](O)[C@H](O)[C@H]7O)[C@@](C)(C=O)C6CC[C@@]5(C)[C@]3(C)C[C@H]4O)O[C@@H]2C)C(O)C(O)C1OC1OCC(O)C(O)C1O (some centres undefined)
inactive: CRL-7250 -3.77% | HEK293 -1.1% | HaCat [1] | KB-3-1 | NIH3T3 [2] | HACAT [3] inactive [at 4.96 µM] | NIH3T3 [4] inactive [at 4.96 µM]

C=C[C@@](C)(CCC=C(C)C)O[C@@H]1O[C@H](CO[C@@H]2OC[C@H](O)[C@H](O)[C@H]2O)[C@@H](O)[C@H](O)[C@H]1O
inactive: CRL-7250 | HEK293 | HaCat [1] 0.544% | KB-3-1 | NIH3T3 [2] 4.46% | HEK293T inactive [at 17.4 µM]

CC(C)C1CCC(CO)=CC1/C=C(\CO)C(=O)OCC1(O)CCC(C(C)C)C2C=C(C(=O)O)COC(=O)C21 (centres undefined)
inactive: CRL-7250 | HEK293 | HaCat [1] -2.47% | KB-3-1 | NIH3T3 [2] -0.853% | HEK293T inactive [at 17.4 µM]

CC1=C2CC3C(CCC3(C)O)C(C)(O)CC2OC1=O (centres undefined)
inactive: CRL-7250 -2.15% | HEK293 | HaCat [1] 3.12% | KB-3-1 6.46% | NIH3T3 [2] -16.4% | HEK293T

COc1ccc2c(c1)N1C(=O)C[C@@]34C=CC[N@+]5([O-])CC[C@H]2[C@H](CC3)[C@@]145
inactive: CRL-7250 0.465% | HEK293 | HaCat [1] 0.691% | KB-3-1 | NIH3T3 [2] -2.66% | HEK293T

CC1CCC23COC(=O)C2=CC(O)CC3C1(C)CCc1ccoc1 (centres undefined)
inactive: CRL-7250 1.42% | HEK293 | HaCat [1] -3.63% | KB-3-1 -2.5% | NIH3T3 [2] -7.2% | HEK293T

C=C1CCc2occ(C)c2[C@H]2[C@H]1[C@@]13O[C@@]1(C[C@@H](C)[C@H]3OC(C)=O)[C@H]1O[C@@]21C
inactive: CRL-7250 2.94% | HEK293 | HaCat [1] -22% | KB-3-1 | NIH3T3 [2] -1.13% | HEK293T

C=CC(C)(CC/C=C(\C)C(=O)OC)OC1OC(COC(=O)CC(C)(O)CC(=O)O)C(O)C(O)C1O (centres undefined)
inactive: CRL-7250 -11.6% | HEK293 | HaCat [1] 3.32% | KB-3-1 1.2% | NIH3T3 [2] -0.702% | HEK293T inactive [at 17.4 µM]

C=C[C@H]1[C@H](O[C@@H]2O[C@H](CO)[C@@H](O)[C@H](O)[C@H]2O)OC=C2C(=O)N3Cc4c([nH]c5ccccc5c4=O)[C@@H]3C[C@H]21
inactive: CRL-7250 | HEK293 | HaCat [1] -8.84% | KB-3-1 | NIH3T3 [2] -10.2% | HEK293T inactive [at 17.4 µM]

C/C(CO)=C1/CCC23COC(C2)C(O)(C(=O)O)CCC13 (centres undefined)
inactive: CRL-7250 1.3% | HEK293 | HaCat [1] 0.569% | KB-3-1 2.82% | NIH3T3 [2] -0.495% | HEK293T
